The text below walks through data of PubChem BioAssay AID493025 (Johns Hopkins Ion Channel Center, 2011).

The whole screen tested about 1,000 compounds, of which about 570 (57%) were called active. No rule for the calls is given here. So high a share suggests a set chosen from earlier hits. The list is a sample of the results.

This test deals with Potassium voltage-gated channel subfamily KQT member 2 (Rattus norvegicus) (UniProt O88943). As to the kind of experiment: rat KCNQ2 potassium channel inhibitors, confirmation, cell-based, thallium flux (AID 493025).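 As to activity change, negative = inhibition: 0% = vehicle wells and values are ratio percent relative to vehicle.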 The following applies: KCNQ2-expressing cells, at 10 µM; activity change, negative = inhibition: active compounds read low; outcome: inhibition.
Chain of Potassium voltage-gated channel subfamily KQT member 2 (Rattus norvegicus) (O88943 whole entry, looked up): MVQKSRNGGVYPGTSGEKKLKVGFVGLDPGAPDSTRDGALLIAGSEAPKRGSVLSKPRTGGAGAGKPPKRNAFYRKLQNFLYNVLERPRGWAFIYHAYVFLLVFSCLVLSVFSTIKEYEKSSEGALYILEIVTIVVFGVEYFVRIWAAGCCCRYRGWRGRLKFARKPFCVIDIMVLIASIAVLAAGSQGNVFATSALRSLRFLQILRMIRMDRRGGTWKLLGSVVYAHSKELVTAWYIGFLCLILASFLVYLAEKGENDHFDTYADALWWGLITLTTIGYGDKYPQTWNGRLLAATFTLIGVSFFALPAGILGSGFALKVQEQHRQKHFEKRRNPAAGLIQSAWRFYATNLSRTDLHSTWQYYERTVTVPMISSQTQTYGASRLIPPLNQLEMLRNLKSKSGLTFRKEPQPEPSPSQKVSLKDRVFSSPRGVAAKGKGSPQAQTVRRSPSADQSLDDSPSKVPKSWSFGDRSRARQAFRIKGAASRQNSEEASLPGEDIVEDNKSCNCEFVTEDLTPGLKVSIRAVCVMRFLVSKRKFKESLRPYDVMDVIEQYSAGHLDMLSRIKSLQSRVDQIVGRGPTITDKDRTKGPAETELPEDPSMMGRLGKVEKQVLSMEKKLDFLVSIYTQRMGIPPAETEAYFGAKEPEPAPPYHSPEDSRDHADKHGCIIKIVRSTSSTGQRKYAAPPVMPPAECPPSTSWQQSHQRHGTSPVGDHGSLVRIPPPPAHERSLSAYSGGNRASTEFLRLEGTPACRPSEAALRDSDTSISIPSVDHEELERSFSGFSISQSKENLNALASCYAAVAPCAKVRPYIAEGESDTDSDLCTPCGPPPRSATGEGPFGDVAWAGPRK
Take `CCc1ccc(-c2nn(-c3ccccc3)cc2CSC(=N)N)cc1`: the activity change, negative = inhibition is -37.5% (active).
Regarding `CCc1ccccc1NC(=O)/C(=C/c1ccccc1)c1ccccc1`, the activity change, negative = inhibition is -33% (active).
Next, `C=CCn1c(SCC(=O)/C(C#N)=C(\C)N)nc2sc(C)c(C)c2c1=O`: “inactive”.
As for `Cc1cccc(C(=O)OC(C)C(=O)NC2CCCc3ccccc32)c1O` (stereo unspecified), the figure is -27% (active).
Regarding `Cc1ccc(C2=Nc3c(ccc4ccccc34)C(c3ccncc3)=NN2)cc1`, the activity change, negative = inhibition result is “inactive”.
As for `O=C(Nc1ccccc1Cl)/C(Cl)=C(\Cl)S(=O)c1ccccc1` (stereo unspecified), the figure is -22.5% (active); as for `Cc1nc2ccccc2c(-c2ccccc2)c1C(=O)c1ccccc1`, -31% (active); as for `CC(C)[C@H](NC(=O)OCc1ccccc1)C(=O)OCc1ccccc1`, -23.5% (active).
Next, `CCc1ccc(-c2cc(C(=O)NCc3ccco3)c3ccccc3n2)s1`: “inactive”.
As for `Cc1ccc(C(C)C)cc1OCC(=O)Nc1ccccc1N1CCCC1`, the entry is “inactive”; as for `COc1ccc(CN(C)C(C)C(=O)NC2CCCc3ccccc32)cc1` (stereo unspecified), -19.5% (active); as for `COc1cccc(COc2ccc(N(C)S(=O)(=O)c3ccccc3)cc2)c1`, “inactive”.
Regarding `COC(=O)C1=C(C)N(C(C)c2ccccc2)C(=O)/C1=C\c1ccco1` (stereo unspecified), the activity change, negative = inhibition is -22.5% (active).
As for `C=CS(=O)c1sc(Cl)c(N2CCOCC2)c1[N+](=O)[O-]` (stereo unspecified), the figure is -32.5% (active); as for `Cc1ccc(N2C(=O)C3C(c4ccccc4)(C2=O)C3(c2ccccc2)c2ccccc2)cc1` (stereo unspecified), “inactive”.
As for `CC(C(=O)NCC1CCCCC1)N(C)Cc1cccc(Cl)c1` (stereo unspecified), the figure is -47% (active); as for `Cc1ccccc1C(=O)Nc1ccccc1Sc1ccccc1`, -26% (active).
Next, `O=C(Nc1ccc(Cl)c(Cl)c1)N1CC=C(c2ccccc2)CC1`: “inactive”; `CCOC(=O)N1CCC(N(CCOC)C(=O)Nc2ccc(C)c(C)c2)CC1`: -33% (active); `CCc1ccc2ncc(C(=O)c3ccccc3)c(N3CCOCC3)c2c1`: -20.5% (active).
Take `Cc1ccc(C(=O)c2c(NC(=O)c3ccccc3)sc(C)c2C)cc1`: the activity change, negative = inhibition is -21% (active).
As for `COc1ccc(Cl)cc1NC(=O)CN(C)Cc1ccc(OC)c(OC)c1`, the entry is “inactive”; as for `Fc1ccc2[nH]c3c(N4CCSCC4)ncnc3c2c1`, -38.5% (active); as for `Cc1ccccc1N1CCN(CC(=O)NCc2ccc(Cl)cc2)CC1`, “inactive”.
As for `CC(C)N(C(=O)CSc1nc(COc2ccccc2)nc2ccccc12)C(C)C`, the figure is -42.5% (active).
Next, `CSCc1cc(N(C)C)nc(SCc2ccc(Cl)cc2Cl)n1`: -19.5% (active); `CC(C)C(NC(=O)OCc1ccccc1)C(=O)OCC(=O)N1C(C)CCCC1C` (stereo unspecified): “inactive”; `CN(Cc1ccccc1F)C(=O)C(Cc1ccccc1)NC(=O)c1ccccc1` (stereo unspecified): -29% (active).
For the compound `CC(NC(=S)NNS(=O)(=O)c1ccc(C(C)(C)C)cc1)c1ccccc1` (stereo unspecified), the activity change, negative = inhibition entry is “inactive”.
As for `O=C(OCC(=O)N(CCc1ccccc1)Cc1ccccc1)c1ccccc1[N+](=O)[O-]`, the entry is “inactive”.
On to `CCOC(=O)C(C)Sc1nc2ccccc2c(=O)n1CC1CCCCC1` (stereo unspecified), for which the activity change, negative = inhibition was -32% (active).
